Experimental data as given in PubChem BioAssay (NCI).
“And” between values parts separate entries of the source, which are not always exact repeats. Identical values can stand only once. The panel holds about 83,000 compounds, 20% with a hit somewhere; the sample as a whole holds those more often.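 Results are percent growth after 48 hours of single-concentration exposure. 100 means growth as in untreated cells, lower positive values show inhibition; negative values down to -100 show cell death.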 The source made the active and inactive calls. How the source made its calls: active means growth percent below 10; inactive means the rest.

What was measured:
Experiment in all cases: NCI-60 one-dose screen, 48 h (100 = growth as untreated, 0 = no growth, -100 = all killed)
Conditions in all cases: 10 µM unless noted
NCI-H23 lung = system: NCI-H23 lung
NCI-H226 lung = system: NCI-H226 lung
NCI-H322M lung = system: NCI-H322M lung
NCI-H460 lung = system: NCI-H460 lung
HOP-92 NSCLC = system: HOP-92 NSCLC
NCI-H522 lung = system: NCI-H522 lung
A549/ATCC NSCLC = system: A549/ATCC NSCLC
786-0 renal = system: 786-0 renal
COLO 205 colon = system: COLO 205 colon
DU-145 prostate = system: DU-145 prostate
K-562 leukemia = system: K-562 leukemia
MALME-3M melanoma = system: MALME-3M melanoma
MDA-MB-231 breast = system: MDA-MB-231 breast
RXF 393 renal = system: RXF 393 renal
SF-268 CNS = system: SF-268 CNS
SF-295 CNS = system: SF-295 CNS
SF-539 CNS = system: SF-539 CNS
UACC-257 melanoma = system: UACC-257 melanoma
HOP-62 NSCLC = system: HOP-62 NSCLC
M14 melanoma = system: M14 melanoma

Measured: growth

CC(=O)Nc1ccc(OC(C)=O)cc1
8.26% (active) and 106% (inactive): K-562 leukemia
-81.3% (active) and 108% (inactive): COLO 205 colon
2.3% (active) and 98.6% (inactive): NCI-H460 lung
5.48% (active) and 98.2% (inactive): NCI-H226 lung
-20.3% (active) and 111% (inactive): MDA-MB-231 breast
2.32% (active) and 95.1% (inactive): SF-539 CNS
-5.2% (active) and 95.3% (inactive): RXF 393 renal
inactive: NCI-H23 lung 12% and 103% | NCI-H322M lung 29.5% and 112% | HOP-92 NSCLC 102% | 786-0 renal 11.4% and 99.9% | MALME-3M melanoma 44.4% and 111% | SF-268 CNS 23.1% and 103% | UACC-257 melanoma 55.4% and 102%
-31.9% (active) and 105% (inactive): NCI-H522 lung
-16.4% (active) and 109% (inactive): DU-145 prostate
9.59% (active) and 105% (inactive): SF-295 CNS
6.06% (active) and 102% (inactive): A549/ATCC NSCLC

S=c1nn[nH]n1C1CCCCC1
inactive: NCI-H23 lung 111% | NCI-H226 lung 102% | NCI-H322M lung 102% | HOP-62 NSCLC 126% | NCI-H460 lung 95.7% | HOP-92 NSCLC 93.2% | NCI-H522 lung 117% | A549/ATCC NSCLC 106% | 786-0 renal 99.7% | COLO 205 colon 123% | DU-145 prostate 105% | K-562 leukemia 122% | MALME-3M melanoma 95.8% | MDA-MB-231 breast 116% | RXF 393 renal 148% | SF-268 CNS 105% | SF-295 CNS 97% | SF-539 CNS 106% | UACC-257 melanoma 97.8% | M14 melanoma 100%

CCN(C)c1ccccc1
inactive: NCI-H23 lung 102% | NCI-H226 lung 95.7% | NCI-H322M lung 111% | NCI-H460 lung 108% | HOP-92 NSCLC 101% | NCI-H522 lung 99.5% | A549/ATCC NSCLC 105% | 786-0 renal 97% | COLO 205 colon 95.7% | DU-145 prostate 108% | K-562 leukemia 110% | MALME-3M melanoma 96% | MDA-MB-231 breast 98.8% | RXF 393 renal 106% | SF-268 CNS 99.1% | SF-295 CNS 91% | SF-539 CNS 97.7% | UACC-257 melanoma 103% | M14 melanoma 100%

CCCC(=O)OCC(COC(=O)CCC)OC(=O)CCC
inactive: NCI-H23 lung 104% | NCI-H226 lung 94.5% | NCI-H322M lung 93.9% | NCI-H460 lung 101% | HOP-92 NSCLC 87.3% | NCI-H522 lung 99.1% | A549/ATCC NSCLC 94.9% | 786-0 renal 102% | COLO 205 colon 111% | DU-145 prostate 111% | K-562 leukemia 97.7% | MALME-3M melanoma 107% | MDA-MB-231 breast 109% | RXF 393 renal 110% | SF-268 CNS 104% | SF-295 CNS 99.9% | SF-539 CNS 103% | UACC-257 melanoma 95.5% | M14 melanoma 102%

CN(C)c1ccc(C(=N)c2ccc(N(C)C)cc2)cc1
9.11% (active) and 15.7% (inactive): NCI-H460 lung
inactive: NCI-H23 lung 56.4% and 41.9% | NCI-H226 lung 74.5% and 47.3% | NCI-H322M lung 58.1% and 60.9% | HOP-92 NSCLC 32.5% and 27.5% | A549/ATCC NSCLC 32% and 24.2% | 786-0 renal 47.4% and 40.2% | COLO 205 colon 17.5% and 13.2% | DU-145 prostate 42.3% and 56.5% | MALME-3M melanoma 61.6% | MDA-MB-231 breast 53.9% and 35.9% | RXF 393 renal 49.6% and 39.6% | SF-268 CNS 44.5% and 53.6% | SF-295 CNS 26.7% and 12.1% | SF-539 CNS 41.1% and 34.6% | UACC-257 melanoma 38.2% and 51.7%
-23.9% (active) and 17.8% (inactive): NCI-H522 lung
active: M14 melanoma 2.95%
12.8% (inactive) and 7.8% (active): K-562 leukemia

CC(=O)C[n+]1ccccc1Sc1ccc(Cl)cc1
inactive: NCI-H23 lung 100% | NCI-H226 lung 91.1% | NCI-H322M lung 99.6% | HOP-62 NSCLC 107% | NCI-H460 lung 77% | HOP-92 NSCLC 98.8% | NCI-H522 lung 108% | A549/ATCC NSCLC 84.6% | 786-0 renal 82.6% | COLO 205 colon 109% | DU-145 prostate 95% | K-562 leukemia 90.9% | MALME-3M melanoma 97.1% | MDA-MB-231 breast 52.3% | RXF 393 renal 109% | SF-268 CNS 74.9% | SF-295 CNS 82.9% | SF-539 CNS 68.8% | UACC-257 melanoma 99% | M14 melanoma 99.3%

C(#CCN1CCOCC1)CCCN1CCOCC1
inactive: NCI-H23 lung 109% and 105% | NCI-H226 lung 100% and 115% | NCI-H322M lung 119% and 99% | HOP-62 NSCLC 93.5% and 99.9% | NCI-H460 lung 114% and 111% | NCI-H522 lung 105% and 95.4% | A549/ATCC NSCLC 105% and 100% | 786-0 renal 110% and 100% | COLO 205 colon 105% and 104% | DU-145 prostate 109% and 117% | K-562 leukemia 114% and 113% | MALME-3M melanoma 117% and 88.9% | MDA-MB-231 breast 96.7% and 106% | RXF 393 renal 110% and 119% | SF-268 CNS 105% and 104% | SF-295 CNS 113% and 106% | SF-539 CNS 104% and 91.7% | UACC-257 melanoma 97.5% and 101% | M14 melanoma 105% and 98%

CN(C)C(=S)N(C)C
inactive: NCI-H23 lung 99.4% | NCI-H226 lung 108% | NCI-H322M lung 140% | NCI-H460 lung 119% | HOP-92 NSCLC 93.4% | NCI-H522 lung 83.2% | A549/ATCC NSCLC 100% | 786-0 renal 108% | COLO 205 colon 123% | DU-145 prostate 110% | K-562 leukemia 106% | MALME-3M melanoma 165% | MDA-MB-231 breast 111% | RXF 393 renal 114% | SF-268 CNS 103% | SF-295 CNS 112% | SF-539 CNS 99.2% | UACC-257 melanoma 107% | M14 melanoma 101%

N#Cc1c(N)nc2c(c(-c3ccc(Cl)cc3)nn2-c2ccccc2)c1C#N
inactive: NCI-H23 lung 93.7% [100 µM] | NCI-H226 lung 97.1% [100 µM] | NCI-H322M lung 104% [100 µM] | NCI-H460 lung 96.8% [100 µM] | HOP-92 NSCLC 90.8% [100 µM] | NCI-H522 lung 102% [100 µM] | A549/ATCC NSCLC 94.9% [100 µM] | 786-0 renal 72.2% [100 µM] | COLO 205 colon 117% [100 µM] | DU-145 prostate 101% [100 µM] | K-562 leukemia 97.6% [100 µM] | MALME-3M melanoma 105% [100 µM] | MDA-MB-231 breast 98% [100 µM] | RXF 393 renal 97.1% [100 µM] | SF-268 CNS 93.7% [100 µM] | SF-295 CNS 97.9% [100 µM] | SF-539 CNS 74.1% [100 µM] | UACC-257 melanoma 91.8% [100 µM] | M14 melanoma 106% [100 µM]

Cn1c(-c2ccccc2)cc(=O)cc1-c1ccccc1
inactive: NCI-H23 lung 73.8% | NCI-H226 lung 101% | NCI-H322M lung 97% | NCI-H460 lung 37.8% | HOP-92 NSCLC 90.3% | NCI-H522 lung 56.4% | A549/ATCC NSCLC 96.4% | 786-0 renal 106% | COLO 205 colon 96.9% | K-562 leukemia 99.8% | MALME-3M melanoma 122% | MDA-MB-231 breast 88.8% | RXF 393 renal 62% | SF-268 CNS 89.9% | SF-295 CNS 93.7% | SF-539 CNS 111% | UACC-257 melanoma 95.1% | M14 melanoma 97.7%
active: DU-145 prostate 3.58%

Cn1c(N)c(N=O)c(=O)n(C)c1=O
inactive: NCI-H23 lung 96.2% | NCI-H226 lung 115% and 104% | NCI-H322M lung 113% and 88.7% | NCI-H460 lung 111% and 102% | HOP-92 NSCLC 103% | NCI-H522 lung 97% and 73.4% | A549/ATCC NSCLC 106% and 96.8% | 786-0 renal 108% and 103% | COLO 205 colon 107% and 117% | DU-145 prostate 108% and 102% | K-562 leukemia 86.8% and 108% | MALME-3M melanoma 115% and 90.9% | MDA-MB-231 breast 108% and 98.7% | RXF 393 renal 170% and 109% | SF-268 CNS 94.6% and 90.7% | SF-295 CNS 105% and 103% | SF-539 CNS 107% and 100% | UACC-257 melanoma 101% | M14 melanoma 100% and 96.7%
